# According to the supplement of paper PMC4022240:
# ± gives the standard deviation.
# Assays:
# Experiment in all cases: peptide microarray binding signal (635 nm), min-max normalized on array (fraction of array maximum); higher = stronger binding
# [1] = biological target: T1, HaloTag-ATRX ADD domain (163-292)
# T1 chain: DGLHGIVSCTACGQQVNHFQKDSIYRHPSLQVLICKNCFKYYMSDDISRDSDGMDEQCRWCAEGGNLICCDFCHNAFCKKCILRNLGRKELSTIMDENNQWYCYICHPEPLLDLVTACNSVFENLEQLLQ
# How it was run: (§1)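 For each library, binding signal was taken as the triplicate-spot mean intensity and then min-max scaled. Spots of histone 13-mer peptide–cellulose conjugates on nitrocellulose, printed in triplicate with a Cy3 tracer, were probed for 1 h at 4°C with either biotin-labelled HaloTag reader fusions (10 nM to 1 μM) and streptavidin-Alexa Fluor 647 or rabbit histone antibodies (1:10,000 to 1:2,000) and anti-rabbit Alexa 647. Readout at 635 nm came from an Axon GenePix 4000B.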
# [2] = biological target: HaloTag-ING2 PHD (mouse Ing2 200-280)
# How it was run: as §1
# [3] = biological target: anti-H3K4me3 antibody ab8580
# How it was run: as §1
# [4] = biological target: anti-H3K9me3 antibody ab8898
# How it was run: as §1
# [5] = peptide region: Unmod H1 variant, binder concentration: 50 nM
# [6] = peptide region: Unmod H1 variant, binder concentration: 500 nM
# [7] = peptide region: Unmod H1 variant, binder concentration: 10 nM
# [8] = peptide region: Unmod H1 variant, binder concentration: 100 nM
# [9] = peptide region: Unmod H1 variant, binder concentration: 1:2,000 dilution
# [10] = peptide region: Unmod H1 variant, binder concentration: 1:10,000 dilution
# [11] = peptide region: Unmod H2A variant, binder concentration: 50 nM
# [12] = peptide region: Unmod H2A variant, binder concentration: 500 nM
# [13] = peptide region: Unmod H2A variant, binder concentration: 10 nM
# [14] = peptide region: Unmod H2A variant, binder concentration: 100 nM
# [15] = peptide region: Unmod H2A variant, binder concentration: 1:2,000 dilution
# [16] = peptide region: Unmod H2A variant, binder concentration: 1:10,000 dilution
binder,measurement,setting,value
PKKAKAAKPKKAP [Unmod H1 variant P K K A K A A K P K K A P],peptide microarray binding signal,[1]; [5],0.009 ± 0.00089
same,peptide microarray binding signal,[1]; [6],0.01 ± 0.00062
same,peptide microarray binding signal,[2]; [7],0.00424 ± 0.00016
same,peptide microarray binding signal,[2]; [8],0.00751 ± 0.00063
same,peptide microarray binding signal,[3]; [9],0.0006985 ± 6.5e-06
same,peptide microarray binding signal,[3]; [10],0.00171 ± 3.3e-05
same,peptide microarray binding signal,[4]; [9],0.000589 ± 9.4e-06
same,peptide microarray binding signal,[4]; [10],0.00773 ± 0.0051
KKAPKSPAKAKAV [Unmod H1 variant K K A P K S P A K A K A V],peptide microarray binding signal,[1]; [5],0.00658 ± 0.0021
same,peptide microarray binding signal,[1]; [6],0.00976 ± 0.00041
same,peptide microarray binding signal,[2]; [7],0.00412 ± 0.0002
same,peptide microarray binding signal,[2]; [8],0.00978 ± 0.00048
same,peptide microarray binding signal,[3]; [9],0.000793 ± 4.5e-05
same,peptide microarray binding signal,[3]; [10],0.00154 ± 3.9e-05
same,peptide microarray binding signal,[4]; [9],0.000347 ± 9.2e-06
same,peptide microarray binding signal,[4]; [10],0.00115 ± 2e-05
AKAVKPKAAKPKT [Unmod H1 variant A K A V K P K A A K P K T],peptide microarray binding signal,[1]; [5],0.0116 ± 0.00013
same,peptide microarray binding signal,[1]; [6],0.00791 ± 0.00033
same,peptide microarray binding signal,[2]; [7],0.00304 ± 8.9e-05
same,peptide microarray binding signal,[2]; [8],0.00765 ± 0.00045
same,peptide microarray binding signal,[3]; [9],0.000774 ± 2.8e-05
same,peptide microarray binding signal,[3]; [10],0.00137 ± 1.3e-05
same,peptide microarray binding signal,[4]; [9],0.000453 ± 1.3e-05
same,peptide microarray binding signal,[4]; [10],0.000865 ± 9e-06
KPKTAKPKAAKPK [Unmod H1 variant K P K T A K P K A A K P K],peptide microarray binding signal,[1]; [5],0.0113 ± 0.0004
same,peptide microarray binding signal,[1]; [6],0.00857 ± 0.00027
same,peptide microarray binding signal,[2]; [7],0.00292 ± 8.4e-05
same,peptide microarray binding signal,[2]; [8],0.00914 ± 0.00042
same,peptide microarray binding signal,[3]; [9],0.000736
same,peptide microarray binding signal,[3]; [10],0.00143 ± 2.4e-05
same,peptide microarray binding signal,[4]; [9],0.000529 ± 1.8e-05
same,peptide microarray binding signal,[4]; [10],0.0011 ± 1.1e-05
KAAKPKKAAAKKK [Unmod H1 variant K A A K P K K A A A K K K],peptide microarray binding signal,[1]; [5],0.00972 ± 0.0014
same,peptide microarray binding signal,[1]; [6],0.00767 ± 0.00046
same,peptide microarray binding signal,[2]; [7],0.0034 ± 6.6e-05
same,peptide microarray binding signal,[2]; [8],0.00673 ± 0.00083
same,peptide microarray binding signal,[3]; [9],0.0007173 ± 6.6e-06
same,peptide microarray binding signal,[3]; [10],0.00143
same,peptide microarray binding signal,[4]; [9],0.000619 ± 2.4e-05
same,peptide microarray binding signal,[4]; [10],0.00156 ± 6.6e-05
KAKSSAKRAGKKK [Unmod H1 variant K A K S S A K R A G K K K],peptide microarray binding signal,[1]; [6],0.016 ± 0.0011
same,peptide microarray binding signal,[2]; [8],0.00369 ± 5.6e-05
same,peptide microarray binding signal,[3]; [9],0.00034 ± 6.1e-06
same,peptide microarray binding signal,[4]; [9],0.000227
KAAAASKKKPAGP [Unmod H1 variant K A A A A S K K K P A G P],peptide microarray binding signal,[1]; [6],0.0113 ± 0.0013
same,peptide microarray binding signal,[2]; [8],0.003402 ± 3e-05
same,peptide microarray binding signal,[3]; [9],0.000321 ± 3.3e-06
same,peptide microarray binding signal,[4]; [9],0.000181 ± 3.4e-06
SGRGKQGGKARAK [Unmod H2A variant S G R G K Q G G K A R A K],peptide microarray binding signal,[1]; [11],0.0203 ± 0.0024
same,peptide microarray binding signal,[1]; [12],0.0194 ± 0.0069
same,peptide microarray binding signal,[2]; [13],0.0104 ± 0.00068
same,peptide microarray binding signal,[2]; [14],0.0167 ± 0.00073
same,peptide microarray binding signal,[3]; [15],0.000151 ± 1.7e-06
same,peptide microarray binding signal,[3]; [16],0.00337 ± 0.0001
same,peptide microarray binding signal,[4]; [15],0.00112 ± 1.7e-05
same,peptide microarray binding signal,[4]; [16],0.00133
QGGKARAKSKSRS [Unmod H2A variant Q G G K A R A K S K S R S],peptide microarray binding signal,[1]; [11],0.0112 ± 0.00043
same,peptide microarray binding signal,[1]; [12],0.0328 ± 0.0016
same,peptide microarray binding signal,[2]; [13],0.00824 ± 9.4e-05
same,peptide microarray binding signal,[2]; [14],0.0201 ± 0.0027
same,peptide microarray binding signal,[3]; [15],0.00194 ± 0.00036
same,peptide microarray binding signal,[3]; [16],0.00143 ± 2.4e-05
same,peptide microarray binding signal,[4]; [15],0.000574 ± 1.1e-05
same,peptide microarray binding signal,[4]; [16],0.000807 ± 1.5e-05
QGGKARAKAKSRS [Unmod H2A variant Q G G K A R A K A K S R S],peptide microarray binding signal,[1]; [11],0.0073 ± 0.00042
same,peptide microarray binding signal,[1]; [12],0.0168 ± 0.0004
same,peptide microarray binding signal,[2]; [13],0.002507 ± 1.4e-05
same,peptide microarray binding signal,[2]; [14],0.00758 ± 0.0021
same,peptide microarray binding signal,[3]; [15],0.00164 ± 0.00013
same,peptide microarray binding signal,[3]; [16],0.001027 ± 1e-05
same,peptide microarray binding signal,[4]; [15],0.000302 ± 3.1e-06
same,peptide microarray binding signal,[4]; [16],0.000404 ± 4.4e-06
